# High-throughput results: PubChem BioAssay, National Center for Advancing Translational Sciences (NCATS)
# GALK inhibitor: inhibitors of human galactokinase; Purified GALK, Kinase-Glo residual ATP luminescence; Potency, µM (titrated, usually from 57.5 µM), for inactives: at the highest dose activity change, negative = inhibition, most hits filed as inhibitors; 270,000 tested, 0.007% active; AID 1868; also: potency is read from the fitted curve at half-maximal effect
# Target sequence (P51570 whole entry, looked up): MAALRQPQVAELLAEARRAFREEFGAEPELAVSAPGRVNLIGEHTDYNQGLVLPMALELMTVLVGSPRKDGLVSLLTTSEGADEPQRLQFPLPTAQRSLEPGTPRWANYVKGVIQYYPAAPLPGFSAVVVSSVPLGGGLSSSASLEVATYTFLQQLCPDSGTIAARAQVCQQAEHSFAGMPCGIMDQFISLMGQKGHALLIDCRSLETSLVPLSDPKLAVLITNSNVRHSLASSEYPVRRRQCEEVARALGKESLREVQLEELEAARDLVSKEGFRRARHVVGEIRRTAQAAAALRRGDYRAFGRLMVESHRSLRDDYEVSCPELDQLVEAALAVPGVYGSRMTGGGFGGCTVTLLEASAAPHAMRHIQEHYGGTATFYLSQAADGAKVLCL
#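 ATP-depletion format; final 35 uM ATP, 100 uM D-galactose, 5 nM enzyme; pH 8.0 HEPES/Mg2+ buffer; 60 min RT; luminescence read 10 min after detection reagent.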
# PI4K2A inh: blocks human PI4K2A kinase activity. activity change, negative = inhibition, % at 76.9 µM. 420,000 tested, 0.13% active. AID 1346378. purified PI4K2A, ADP-Glo luminescence, 1 h; active compounds read low; in the data active = activity change below about -50%; inconclusive = mostly about -30% to -49%;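 also: -100% = wells without enzyme as full effect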
#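 PI4K2A activity was measured by ADP-Glo luminescence: enzyme (4 ug/mL stock) and phosphatidylinositol (1.2 mM stock) in Tris pH 7.5/MgCl2/EGTA/Triton X-100 buffer were reacted with ATP (300 microM stock) for one hour at ambient temperature.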
# TrxR1 substrate: rat thioredoxin reductase 1 substrate activity; AID 588456; O89049; Potency, µM (titrated, usually from 114 µM), without a hit: top-dose activity change, negative = substrate turnover; 390,000 tested, 0.01% active; purified TrxR1 substrate turnover, NADPH consumption readout; also: potency is read from the fitted curve at half-maximal effect; nearly all actives have a fitted effect of over 50% in size
#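 Rat TrxR1, dispensed at 90 nM, was prereduced with 400 uM NADPH (final) for 5 min at ~22 deg C, then incubated with compound 15 min before 400 uM selenite. A first-read NADPH fluorescence drop versus no-compound background flagged substrates.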
# rTrxR1 inhibitor: blocks rat thioredoxin reductase 1; recombinant rTrxR1, NADPH fluorescence consumption, selenite substrate; Potency, µM (doses to about 114 µM), for inactives: at the highest dose activity change, negative = inhibition, hits mostly inhibitors; O89049; 390,000 tested, 1% active; also: potency is read from the fitted curve at half-maximal effect; nearly all actives have a fitted effect of over 65% in size
#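 Rat TrxR1 (90 nM in the dispensed reagent) was pre-reduced with 400 uM NADPH for 5 min at room temperature, then incubated with compound for 15 min. After 400 uM selenite was added, NADPH fluorescence (Ex 340/Em 450 nm) was followed for 8 min.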
# Active calls of the source: *; ? = inconclusive; nt = not tested or not shown; [ ] = another dose, or the depositor's remark. An excerpt weighted towards active compounds, which were near 1.1% of everything screened. Unless noted, calls follow the shape of the dose curve; as a rule, active = well fitted curve in the direction sought with a large enough effect; inconclusive = small, poorly fitted or top-dose-only effect, or another doubt; inactive = no such curve, though single readings can be large; an effect the other way counts as inactive or inconclusive. Unless noted, % is scaled to controls: 0 for no effect and ±100 for the full control effect.
SMILES,GALK inhibitor,PI4K2A inh,TrxR1 substrate,rTrxR1 inhibitor
COc1ccc(OC)c(S(=O)(=O)NCC(c2cccs2)S(=O)(=O)c2ccc(F)cc2)c1 (stereo not given),nt,7.3,2.1%[57.1 µM],3.16µM*
CC1=NN(Cc2ccccc2)C(=O)C1C(c1ccc(Cl)cc1)C(C#N)C#N (stereo not given),-0.4%,31.3,-9.2%,25.1µM*
CCCC(=O)OCCNc1cc(SCc2ccco2)c2nonc2c1[N+](=O)[O-],0.6%,?,-16.3%,3.98µM*
CON(C)C(=O)CC1(CN(Cc2ccccc2)C(=O)OC(C)(C)C)CCCCC1,nt,-2.7,-3.3%,-0.9%
O=C(NCc1ccco1)c1cc2c(s1)CSC2,-4.8%,-24.6,13.3%,7.94µM*
CC(C)=CCC/C(C)=C/CC/C(C)=C/CSc1ccccc1C(=O)O,nt,nt,nt,-4.2%
O=C(NCc1ccccc1)c1nc(S(=O)(=O)Cc2ccc(F)cc2)ncc1Cl,nt,4.2,-0.5%,3.55µM*
O=C(Nc1ccc(F)cc1)c1ccc(C(=O)N2CCCC(O)C2)cc1 (stereo not given),nt,1.7,13.7%[57.1 µM],10µM*
Cc1cccc(CN2CCN(C(=O)c3cccc4ccccc34)CC2)c1,3.5%,-0.5,-3.2%[57.1 µM],7.6%[57.1 µM]
O=C(Nc1ccccc1N1CCCCC1)c1ccc(-c2cccc(Cl)c2)o1,1.2%,3.8,7.8%[57.1 µM],11.8%[57.1 µM]
Nc1nc(Sc2ccc(C(F)(F)F)cc2[N+](=O)[O-])n[nH]1,-0.9%,0.3,2.0%[57.1 µM],-14.5%[57.1 µM]
CCC(=O)Oc1ccc2c(c1)CC[C@@H]1[C@@H]2CC[C@@]2(C)[C@H]1C[C@@H](OC(=O)CC)[C@@H]2OC(=O)CC,nt,2.3,nt,nt
Cc1ccc(N2CCN(S(=O)(=O)c3cc(C(=O)Nc4cc(Cl)cc(Cl)c4)ccc3F)CC2C)cc1 (stereo not given),nt,-2.0,1.7%[57.1 µM],14.6%[57.1 µM]
CCOC1=C2CN(S(=O)(=O)c3ccc(C)cc3)[C@H](c3ccccc3)C[C@@H]2N(S(=O)(=O)c2ccc(C)cc2)[C@H](c2cccs2)C1,nt,-1.7,nt,nt
CC(=O)OC(C)OC(=O)C(C)c1ccc(-c2ccccc2)c(F)c1 (stereo not given),nt,-2.5,nt,nt
COc1ccc(-n2nnnc2S(=O)(=O)CC(=O)N2CCCCC2)cc1,1.5%,56.8,9.1%,2.24µM*
O=C1CCN(CCc2ccccc2)CCN1[C@H](CSc1ccccc1)c1ccccc1,nt,-63.2*,2.4%[57.1 µM],-17.5%[57.1 µM]
CCC(Sc1nnc2c(n1)[nH]c1ccccc12)C(=O)Nc1nnc(C(C)C)s1 (stereo not given),nt,-3.4,1.5%,19.8%
O=c1ccc2cccc([N+](=O)[O-])c2[nH]1,nt,4.6,nt,nt
CCOC(=O)C(CN1CCCC1)c1ccccc1 (stereo not given),nt,-5.3,-0.6%,10.0%
COC(=O)c1ccc(/C=C/C(=O)OCC(=O)Nc2ncc(Cl)cc2Cl)cc1,nt,4.3,-2.3%,-2.4%
Cc1cc(=O)oc2cc(OC(=O)c3nn(C(C)C)c(=O)c4ccccc34)ccc12,-2.6%,7.6,658.2%,25.1µM*
Cc1ccc2nc3cc([N+](=O)[O-])cc([N+](=O)[O-])c3cc2c1,-3.6%,-11.9,-3.7%,50.1µM*
CCOC(=O)c1nc(S(C)(=O)=O)ncc1Cl,-0.5%,1.2,10.1%,17.8µM*
Cc1ccc(S(=O)(=O)c2nc(S(C)(=O)=O)sc2N2CCCCCC2)cc1,-2.1%,5.4,-8.7%,4.0%
SMILES,GALK inhibitor,PI4K2A inh,TrxR1 substrate,rTrxR1 inhibitor
COc1ccc(C)cc1Nc1n[n+](-c2ccccc2)c(-c2ccc(N(C)C)cc2)s1,nt,-2.6,-0.4%,8.91µM*
Cc1ccc(S(=O)(=O)N/N=C2/CC(=O)CC(C)(C)C2)cc1[N+](=O)[O-],5.8%,2.6,-2.7%,39.8µM*
COc1ccc(-c2ccc(CCC(=O)O)o2)cc1,12.4%,-5.3,11.5%[57.1 µM],17.8µM*
CCS(=O)(=O)c1ccc(OC)c(C(=O)OC)c1,nt,1.3,nt,nt
CC(=O)Oc1ccc(/C=C2/CCc3ccccc3C2=O)cc1,21.8%,-78.8*,-0.6%,14.1%
NC(=O)/C=C\C(=O)Nc1cccc(C(F)(F)F)c1,-4.3%,0.7,10.5%,25.1µM*
Cc1ccc2nccc(/C=C/c3ccc(N(C)C)cc3)c2c1,nt,nt,-4.8%,-5.2%
CCc1nc(N2CCN(C(=O)CCl)CC2)c2c3c(sc2n1)CC(C)CC3 (stereo not given),-8.3%,15.5,5.2%,22.4µM*
O=C(CCCl)Nc1cccc2cccnc12,nt,nt,8.8%,12.6µM*
CC[C@H](C)[C@H](N)C(=O)O,nt,1.4,nt,nt
